# Screening results from PubChem BioAssay.
# Sampled rows, rich in hits. Any-hit rate of the full collection: about 5.7%.
# KB-3-1 tox = kills parental KB-3-1 adenocarcinoma cells | 400,000 compounds, 1.4% hits | AID 1347075 | Potency, µM (top dose mostly 46.1 µM), usual class: cytotoxic | KB-3-1 viability, CellTiter-Glo ATP luminescence, 72 h; further: nearly all actives have a fitted effect of over 60% in size
#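 Parental KB-3-1 adenocarcinoma cells in phenol-red-free DMEM with 10% FBS were pin-treated with compounds at several concentrations, incubated 72 h at 37 °C, and viability read by CellTiter-Glo luminescence; concentration-effect curves were fitted after normalization.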
# HT1080-NT tox = kills 2HG-producing HT-1080-NT fibrosarcoma cells; Potency, µM (top dose mostly 46.1 µM), inactives show top-dose activity, negative = less viability, usual class: cytotoxic; HT-1080-NT fibrosarcoma viability, CellTiter-Glo ATP luminescence, 48 h; 360,000 compounds, 1.6% hits; AID 686970;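 further: NT is the 2HG producing partner of a matched IDH1 knockdown line; 0% = DMSO-treated cells and -100% = media-only wells without cells; nearly all actives have a fitted effect of over 55% in size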
#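 Read-out is CellTiter-Glo luminescence after 10 minutes at room temperature, following 48 hours' compound treatment of HT-1080-NT cells (750 cells/well, RPMI, 5% FBS, 37 degrees C).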
# KB-V1 cytotox = kills drug-selected multidrug resistant KB-V1 cells. 400,000 compounds, 3.4% hits. Potency, µM (highest dose often 46.1 µM), actives largely listed as cytotoxic. AID 1347076. KB-V1 MDR cells viability, CellTiter-Glo, 72 h; further: nearly all actives have a fitted effect of over 60% in size
#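 Potencies derive from concentration-effect curves fitted to normalized luminescence (CellTiter-Glo) of KB-V1 cells treated for 72 h at 37 degrees C in phenol-red-free DMEM containing 10% FBS.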
# HT1080 IDH1KD tx = HT-1080 IDH1 knockdown cell toxicity (counter line); HT-1080 IDH1 knockdown viability, ATP luminescence, 48 h; Potency, µM (doses to about 46.1 µM), inactives show at the top dose activity, negative = toxicity, usual class: cytotoxic; 360,000 compounds, 2% hits;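 further: 0% = DMSO wells and -100% = cell-free medium wells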
#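 In this qHTS, HT-1080 cells depleted of IDH1 are exposed for 48 h at 37 °C to compound titrations. Toxicity is scored from CellTiter-Glo luminescence, with DMSO as full viability and medium alone as none.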
# Starred values were filed as active, the others as inactive; i = inactive; ? = inconclusive; . = not tested or not shown. The call rests on the fitted dose curve; in most records, active means well fitted curve in the direction sought with a large enough effect; inconclusive means small, poorly fitted or top-dose-only effect, or another doubt; inactive means no such curve, though single readings can be large; an effect the other way counts as inactive or inconclusive. Unless noted, on the % scale 0 is the no-effect control and ±100 the full control effect; potency means the concentration at half of the fitted maximal effect.
SMILES,KB-3-1 tox,HT1080-NT tox,KB-V1 cytotox,HT1080 IDH1KD tx
CC1OC(OC2C=C3CCC4C(CCC5(C)C(c6ccc(=O)oc6)CCC45O)C3(C)CC2)C(O)C(OC2OC(CO)C(O)C(O)C2O)C1O (stereo not given),?,0.206µM*,?,0.184µM*
CCOC(=O)[C@]12Cc3cc(Cl)ccc3[C@H]1N(Cc1ccccc1)C(=O)c1cc(OC)ccc12,2.59µM*,14.6µM*,7.31µM*,13µM*
O=c1[nH]c2ccccc2n1C1CCN(C(CCc2ccccc2)c2nnnn2C2CCCC2)CC1 (stereo not given),?,?,3.26µM*,?
COc1ccc(OC)c(CNCCc2ccc(OC)c(OC)c2)c1,i,7.1%,i,-5.7%
Cc1cccc(CNCCc2c[nH]c3ccccc23)c1,?,14.6µM*,i,?
Cc1ccc(N=Nc2cc(C)ccc2N)cc1,i,?,i,?
CCOC(=O)C1(c2ccccc2)CCN(CC(=O)c2ccc(NC(C)=O)cc2)CC1,i,-4.5%,i,-4.4%
CCOC(=O)c1cnc(N2CC2)nc1N,?,-2.0%,5.8µM*,7.0%
CCCCCn1c(=O)c(C(=O)Nc2cccc(C)c2)c(O)c2ccccc21,?,10.0%,i,-0.4%
CC(=O)OC1CC2(O)C3CCC4CC(O)CCC4(C)C3CCC2(C)C1C1=CC(=O)OC1 (stereo not given),0.184µM*,1.3µM*,?,0.517µM*
COc1ccc(S(=O)(=O)Nc2ccccc2OC)cc1N=Nc1c(O)[nH]c(=S)[nH]c1=O,i,14.6µM*,i,11.6µM*
CC(C)CC(NC(=O)CCCNC(=O)CCC(=O)OC1O[C@H]2OC3(C)CC[C@H]4[C@H](C)CCC(C1C)C24OO3)C(=O)O (stereo not given in full),7.31µM*,23.1µM*,?,18.4µM*
C/C=C(\C)C(=O)N[C@@H](c1ccccc1)[C@@H](O)C(=O)O[C@H]1C[C@@]2(O)[C@@H](OC(=O)c3ccccc3)C3[C@](C)(C(=O)[C@H](OC(C)=O)C(=C1C)C2(C)C)[C@H](O)C[C@H]1OC[C@@]31OC(C)=O (stereo not given in full),0.0073µM*,0.0461µM*,?,0.0052µM*
Cc1ccc(-n2c(=O)[nH]c3ccccc3c2=O)cc1[N+](=O)[O-],i,16.4%,i,28.4%
CCOC(=O)[C@]12Cc3cc(OC)ccc3[C@H]1N(C(C)C)C(=O)c1cc(OC)ccc12,10.3µM*,20.6µM*,6.51µM*,20.6µM*
CCOC(=O)[C@]12Cc3cc4ccccc4cc3[C@H]1N(Cc1ccccc1)C(=O)c1ccccc12,5.17µM*,16.4µM*,?,14.6µM*
COc1ccc(OC(=O)Nc2ccccc2)cc1,i,?,i,-0.9%
CNC(=S)NC1CC2CCCC(C1)N2CC(C)C (stereo not given),i,2.8%,i,13.2%
O=[N+]([O-])c1ccc(Sc2nc3ccccc3o2)c([N+](=O)[O-])c1,i,12.6µM*,?,2.82µM*
COc1ccc(OC)c(CN2CCN(C(=O)COc3cccc(C)c3)CC2)c1,i,-1.1%,i,-0.7%
CCCCCN1C(=O)c2cc(OC)ccc2[C@@]2(C(=O)OCC)Cc3cc(Cl)ccc3[C@@H]12,0.651µM*,2.91µM*,1.64µM*,4.11µM*
C[C@H](O)[C@H]1CC[C@H]2[C@@H]3CCC4=CC(=O)CC[C@]4(C)[C@H]3CC[C@]12C,i,-4.9%,14.6µM*,-2.8%
COC(=O)C1=C(c2ccc(OC)c(OC)c2)C[C@@H]2CC[C@H]1N2C(=O)NCCCOC(C)C,i,4.0%,i,13.3%
CCOC(=O)Cn1c(=O)oc2cc(S(=O)(=O)Nc3c(C)cc(C)cc3C)ccc21,i,?,i,?
N#Cc1cc2c(nc1SCC(=O)Nc1cc(Cl)cc(Cl)c1)C1CCN2CC1,i,18.5%,4.61µM*,-0.8%
SMILES,KB-3-1 tox,HT1080-NT tox,KB-V1 cytotox,HT1080 IDH1KD tx
CC(=NCc1ccc(F)cc1)c1c(O)n(C)c(=O)n(C)c1=O,5.8µM*,-0.1%,?,?
CCOC(=O)CNC(=O)N1Cc2cc(N3CCOCC3)ccc2-n2nncc2C1,i,?,i,7.5%
O=C(Nc1ccc2c(c1)OCO2)c1cccn(Cc2ccc(F)cc2)c1=O,i,.,i,.
COc1cccc(CN(C)C[C@@H]2OCc3ccccc3-c3c(n(C)c4ccccc34)C(=O)N([C@@H](C)CO)C[C@H]2C)c1,?,?,i,?
CC1=Nc2ccccc2/C1=C/c1c(O)n(C)c(=O)[nH]c1=O,i,-3.6%,i,2.7%
O=c1[nH]c2ccccc2n1C1CCN(C(c2cccc3ccccc23)c2nnnn2Cc2ccccc2)CC1 (stereo not given),?,?,i,?
Cc1cc(C)c(OCC(=O)Nc2cccc(NC(=O)c3ccco3)c2)c(Br)c1,i,?,20.6µM*,?
NCCc1ccc(OCc2ccccc2)c(OCc2ccccc2)c1,?,-25.0%,23.1µM*,?
Cc1c2ccncc2c(C)c2c1[nH]c1ccccc12,?,10.3µM*,9.2µM*,3.66µM*
O=[N+]([O-])c1ccc(C[n+]2c(-c3ccccc3)cc(-c3ccccc3)cc2-c2ccccc2)cc1,?,-19.0%,i,-14.4%
CC1=C2[C@@H]3OC(=O)[C@H](C)C3CC[C@@]2(C)C=CC1=O (stereo not given in full),i,10.4%,i,5.5%
O=c1oc2ccccc2c(O)c1[C@H]1c2ccc(O)cc2Oc2c1c(=O)oc1ccccc21,?,?,i,-18.8%
CCOC(=O)[C@]12Cc3c(cc(OC)c(OC)c3OC)[C@H]1N(C(C)C)C(=O)c1cc(OC)ccc12,4.11µM*,14.6µM*,2.59µM*,18.4µM*
